DRD3 antagonist: blocks the human D3 dopamine receptor; P35462; actives 2.5% (n = 360,000); max response, negative = inhibition, %; D3R cells, DiscoveRx beta-arrestin luminescence, antagonist mode; stronger effect = lower value; in the data active = max response below about -50%; inconclusive = no clear call, values can overlap the other calls
Target sequence (P35462 whole entry, looked up): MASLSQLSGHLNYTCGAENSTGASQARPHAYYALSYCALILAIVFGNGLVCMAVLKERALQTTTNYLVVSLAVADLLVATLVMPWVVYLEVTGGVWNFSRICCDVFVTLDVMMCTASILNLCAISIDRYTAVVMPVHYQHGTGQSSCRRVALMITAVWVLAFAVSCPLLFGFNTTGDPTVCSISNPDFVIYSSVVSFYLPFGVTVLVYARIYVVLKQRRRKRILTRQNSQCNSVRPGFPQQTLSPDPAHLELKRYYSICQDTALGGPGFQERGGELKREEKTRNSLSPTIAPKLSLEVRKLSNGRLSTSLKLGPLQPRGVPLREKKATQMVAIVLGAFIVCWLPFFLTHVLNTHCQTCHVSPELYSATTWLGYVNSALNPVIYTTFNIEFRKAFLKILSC
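Cells expressing the human receptor were seeded at 1500 cells/well, incubated overnight at 37 degrees C in 5% CO2, then exposed to library compounds with dopamine controls for 90 minutes at 37 degrees C before luminescent detection.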
RGS4 inhibitor: inhibitors of human regulator of G protein signaling 4 | Transcreener GDP fluorescence polarization, RGS4-accelerated GTP hydrolysis | actives 0.039% (n = 390,000) | AID 504845 | Potency, µM (series often up to 114 µM), most hits filed as inhibitors; active = well fitted inhibition curve with a large enough effect; inconclusive = small, poorly fitted or top-dose-only effect; inactive = no such curve, though single readings can be large or run the other way; also: nearly all actives have a fitted effect of over 75% in size
Target sequence (P49798 whole entry, looked up): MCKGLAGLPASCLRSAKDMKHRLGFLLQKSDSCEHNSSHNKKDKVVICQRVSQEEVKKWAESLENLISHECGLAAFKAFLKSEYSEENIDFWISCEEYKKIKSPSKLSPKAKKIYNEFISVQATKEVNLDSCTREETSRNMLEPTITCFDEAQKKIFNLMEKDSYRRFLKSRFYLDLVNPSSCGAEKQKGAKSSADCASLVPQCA
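MLSMR compounds (23 nl, pin-transferred) preincubated 10 min at room temperature with a 500nM (2x) first reagent, then RGS4 at 900nM (2x) plus Transcreener GDP mix added; fluorescence polarization (620/688 nm) read before and after 90 min at 30 °C.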
D3 ag: activates the human D3 dopamine receptor | max activation, % | D3R DiscoveRx beta-arrestin cells, luminescence, 90 min | actives 0.58% (n = 410,000) | P35462; in the data active = max activation above about 30%
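Agonist-mode cell screen: cells plated at 1500/well and incubated overnight at 37 °C, then exposed to library compounds for 90 min at 37 °C. Detection reagent was added for 30–60 min at room temperature, and luminescence was read.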
uPA generation: blocks generation of uPA at the cell surface; cell surface uPA generation assay, qHTS; Potency, µM (series often up to 38.3 µM), usual class: inhibitors; actives 0.31% (n = 330,000); AID 540303; active = well fitted inhibition curve with a large enough effect; inconclusive = small, poorly fitted or top-dose-only effect; inactive = no such curve, though single readings can be large or run the other way; tested in mouse RAW 264.7 cells; also: nearly all actives have a fitted effect of over 55% in size
Each line names hits and unclear results; the compound was inactive in the other large screens; ! = a repeat was not active. Only some compounds are listed: those with a hit (about 3.1% of all), similar ones and a draw of the others.

CO[C@H]1C=CO[C@@]2(C)Oc3c(C)c(O)c4c(O)c(c(C=NN5CCN(C)CC5)c(O)c4c3C2=O)NC(=O)C(C)=CC=C[C@H](C)[C@H](O)[C@@H](C)[C@@H](O)[C@@H](C)[C@H](OC(C)=O)[C@@H]1C	DRD3 antagonist -76.3
COc1cccc(-c2cc(C(=O)NCc3ccccc3)no2)c1	none (no result: DRD3 antagonist, uPA generation)
Cc1cccc(N=C2NC(=O)/C(=C/c3cccnc3)S2)c1C	DRD3 antagonist -60.5
Cc1ccn2c(Nc3ccccc3C)c(-c3ccccn3)nc2c1	DRD3 antagonist -59
CC1(C)Oc2ccc(C(=O)NC3CCCC3)cc2N(CC(=O)NC2CCCC2)C1=O	DRD3 antagonist -76
COc1ccccc1NC1=Nc2cccc3cccc1c23	none
S=C(Nc1ccc(Cl)cc1)N(CCCN1CCOCC1)Cc1cccs1	none
CC(C)Cc1nc(S(=O)(=O)c2ccc(Cl)cc2)c(N2CCOCC2)o1	DRD3 antagonist -54
COc1ccc(/C=C/c2ccccc2)cc1[C@H]1[C@H]2C=CC[C@@H](C)[C@@H]2C(=O)N1Cc1ccccc1	DRD3 antagonist -53, uPA generation inconclusive
N=c1c2c(n(Cc3ccc(Br)cc3)c3c1CCC3)CCCC2	uPA generation 3.98µM
COc1ccc(CNC(=O)C(CCSC)NS(=O)(=O)c2ccc3c(c2)oc(=O)n3C)cc1 (configuration not stated)	none (no result: DRD3 antagonist, uPA generation)
NCCS	DRD3 antagonist -85, RGS4 inhibitor inconclusive, D3 ag 65!
O=C(NCCCN1CCN(c2ccccc2F)CC1)Nc1ccc(F)cc1	DRD3 antagonist inconclusive
CN1c2ccsc2C(O)=C(C(=S)Nc2ccccc2)S1(=O)=O	DRD3 antagonist -72, RGS4 inhibitor inconclusive
Cc1ccc(-n2cccn2)c(CN2CCCC(C(=O)c3ccc4c(c3)OCO4)C2)c1 (configuration not stated)	DRD3 antagonist -63
COc1ccccc1N=c1oc2cc(O)ccc2cc1C(N)=O	DRD3 antagonist -54
CC1(c2nnc(Cc3ccccc3)o2)CC(c2cccc([N+](=O)[O-])c2)=NO1 (configuration not stated)	D3 ag 31.9
CCC/C=C1\CCCOC(C(=O)NCc2ccccc2)(C(F)(F)F)C1 (configuration not stated)	none (no result: DRD3 antagonist, D3 ag, uPA generation)
OCC1(Cc2ccccc2)CCN(Cc2cccc(F)c2F)CC1	DRD3 antagonist -130
COc1cccc(C(=O)OCC(=O)NC23CC4CC(CC(C4)C2)C3)c1	none
CCOc1cc2[nH]c(=O)n(CCCC(=O)N3CCN(c4ccc(OC)cc4)CC3)c(=O)c2cc1OCC	D3 ag 30 (no result: DRD3 antagonist, uPA generation)
O=C(COc1ccc(S(=O)(=O)N2CCOCC2)cc1)NCCc1ccc(Cl)cc1	none (no result: RGS4 inhibitor, uPA generation)
O=C(Cn1cc(COc2c(F)c(F)cc(F)c2F)nn1)c1ccc(O)cc1	DRD3 antagonist -79
Cc1cccc(CSc2nc(-c3cccc(C)c3)nc3c2Cc2c(CO)cnc(C)c2O3)c1	none (no result: DRD3 antagonist, uPA generation)
CC1=C(C(=O)Nc2ccc(C)cc2C)C(c2ccccc2[N+](=O)[O-])n2ncc(C(=O)Nc3ccccc3)c2N1 (configuration not stated)	none (no result: DRD3 antagonist, uPA generation)
Oc1c(Br)cc(Br)cc1C=Nc1ccc2c(c1)OCO2	DRD3 antagonist -127.8
Cc1ccc(OCCCN2CCCC2)c(C)c1	DRD3 antagonist -52.0
O=C(C1CCC(C(=O)N2CCc3ccccc32)CC1)N1CCc2ccccc21 (configuration not stated)	DRD3 antagonist -59
N#Cc1ccc(N)cc1OCCCN1CCCCC1	DRD3 antagonist -51.6
Brc1ccc(Nc2c3c(nc4nncn24)CCC3)cc1	none (no result: DRD3 antagonist, uPA generation)
O=C(O)c1ccc(NC2=Nc3cccc4cccc2c34)cc1	none
O=C(Cn1nnc(-c2cccc(C(F)(F)F)c2)n1)NCc1ccc(F)cc1	none (no result: DRD3 antagonist, uPA generation)
COc1ccc(NC(=O)c2oc3ccccc3c2NC(=O)C23CC4CC(CC(C4)C2)C3)c(OC)c1	none (no result: DRD3 antagonist, uPA generation)
C/C(=N\NC(=S)Nc1cccc(C)c1)c1ccccc1	DRD3 antagonist -51.5
CCN(CC)CCCN(Cc1cc2ccc(C)c(C)c2[nH]c1=O)C(=O)NC1CCCCC1	DRD3 antagonist -57 (no result: uPA generation)
Cc1cc(Nc2ccc(C)c(Cl)c2)n2nc(Cc3ccccc3)nc2n1	none (no result: DRD3 antagonist, uPA generation)
CCOc1ccc(CNC(=O)c2ccc3c(c2)nc2n3CCCCC2)cc1	none (no result: DRD3 antagonist, uPA generation)
CCc1nc2ccc(C(=O)NCCCn3ccnc3)cn2c1N(C)Cc1cc2ccccc2s1	none (no result: RGS4 inhibitor, uPA generation)
CCCN1CCN(CC2=C(C(=O)OCC)C(c3ccc(Cl)cc3)NC(=O)N2)CC1 (configuration not stated)	none (no result: DRD3 antagonist, uPA generation)
O=C(COC(=O)c1ccc2ccccc2n1)Nc1cccc(S(=O)(=O)NC2=NCCCCC2)c1	none
COc1ccccc1/C=C/C(=O)Nc1ccc2c(c1)OCCO2	uPA generation 4µM
O=S(=O)(c1ccc2c(c1)OCO2)N1CCN(c2nc(-c3cccs3)nc3ccccc23)CC1	none (no result: DRD3 antagonist, D3 ag, uPA generation)
CCc1ccc(-c2nc(CN3CCCC(C(=O)NCc4ccccc4Cl)C3)c(C)o2)cc1 (configuration not stated)	none (no result: DRD3 antagonist, uPA generation)
CCOC(=O)/C=C(\C)Sc1cc(O)c2ccccc2c1O	DRD3 antagonist -55.3, RGS4 inhibitor inconclusive
CCN(c1ccccc1)S(=O)(=O)c1ccc(Cl)c(C(=O)NC2CCN(Cc3ccccc3)CC2)c1	DRD3 antagonist inconclusive
COc1ccc(C(NC(=O)C2CCN(CCOc3ccc(Cl)cc3Cl)CC2)c2ccccc2C)cn1 (configuration not stated)	DRD3 antagonist -77 (no result: RGS4 inhibitor, uPA generation)
COc1ccccc1N=c1oc2cc(O)ccc2cc1C(=O)NCC1CCCO1 (configuration not stated)	none
O=C(c1nc2ccc(Cl)cn2c1CN1CCC(O)CC1)N1CCc2ccccc2C1	none
Cc1ccc(S(=O)(=O)NC(=S)NC2CCCCC2)cc1	none
Nc1nonc1-n1nnc(C(=O)N/N=C/C=C/c2ccccc2)c1CSC1=NCCS1	DRD3 antagonist -50.1
CC(CCc1ccccc1)N1CCN(Cc2ccccc2)CC1 (configuration not stated)	DRD3 antagonist -87
O=[N+]([O-])c1ccccc1/C=N/n1c(-c2cccnc2)n[nH]c1=S	DRD3 antagonist -86
CN(C)CCNc1nc2c(c(=O)[nH]c(=O)n2C)n1CCCc1ccccc1	DRD3 antagonist -76
Cc1ccc(/C=C/c2onc(C)c2S(=O)(=O)N2CCC(C(=O)NCc3ccc(OC(C)C)cc3)CC2)cc1	none (no result: DRD3 antagonist, uPA generation)
COC(=O)C1=CN(c2cccc(OCc3ccccc3)c2)C(N)=C(C#N)C1c1cccc(F)c1 (configuration not stated)	none (no result: RGS4 inhibitor, uPA generation)
CCOc1ccc(NC(=O)CNC(=O)c2ccc(OC)c(OC)c2)cc1	DRD3 antagonist -54
COc1ccc(NC(=O)C2(C)Cc3c(-c4ccc(N(C)C)cc4)ccnc3O2)cn1 (configuration not stated)	none (no result: RGS4 inhibitor, uPA generation)
CCCC1CCc2c(sc(NC(=O)c3cccs3)c2C(N)=O)C1 (configuration not stated)	DRD3 antagonist -94
O=[N+]([O-])c1cc2cccnc2c2ncccc12	none
Cc1cccc(-c2nc(CSCC(=O)NCCCN3CCOCC3)c(C)o2)c1	none (no result: uPA generation)
COc1cccc(-c2cc(CC3(O)CCN(CCCc4ccccc4)CC3)on2)c1	DRD3 antagonist -95.8
COc1cccc(NC(=O)CSc2nnc3[nH]c(=O)cc(-c4ccccc4)n23)c1	none (no result: DRD3 antagonist, uPA generation)

Source: PubChem (National Center for Advancing Translational Sciences (NCATS))
